MCF10A rerep – inducers of DNA re-replication in MCF 10A breast cells. MCF 10A DNA re-replication, Hoechst nuclear intensity, 48 h. AID 624296. hit rate 2.9% among 350,000. Potency, µM (top dose mostly 46.1 µM), for the others: top-dose activity, positive = re-replication, most hits filed as activators; further: potency means the concentration at half of the fitted maximal effect; % of control where 0% means no effect; nearly all actives have a fitted effect of over 50% in size
KB-V1 cytotox – KB-V1 MDR subline cytotoxicity | KB-V1 MDR cells viability, CellTiter-Glo, 72 h | Potency, µM (top dose mostly 46.1 µM), hits mostly cytotoxic | hit rate 3.4% among 400,000; further: potency means the concentration at half of the fitted maximal effect; on the % scale 0 is the no-effect control and ±100 the full control effect; nearly all actives have a fitted effect of over 60% in size
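KB-V1, DMEM (no phenol red) + 10% FBS; cpd pin-transferred, titration series; 72 h, 37 degrees C; CellTiter-Glo, luminescence. Data normalized, curve-fit.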
IL1B secr inh – inflammasome signaling inhibition, IL-1 beta readout; THP-1 LPS/ATP IL-1B secretion, AlphaLISA, 16 h; hits give low values; activity change, % at 57.5 µM; hit rate 4.7% among 360,000; in the data active means activity change below about -50%; inconclusive means mostly about -30% to -49%; further: on the % scale 0 is the no-effect control and ±100 the full control effect
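THP-1 cells pretreated 1 hr with compounds (up to 57.5 uM final), then stimulated with LPS (250 ng/mL final) plus ATP (1.25 mM final); secreted IL-1B measured by AlphaLISA after 16 hr, decreased signal indicating inhibition.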
KB-3-1 cytotox – KB-3-1 parental cell cytotoxicity; KB-3-1 viability, CellTiter-Glo ATP luminescence, 72 h; Potency, µM (highest dose often 46.1 µM), most hits filed as cytotoxic; hit rate 1.4% among 400,000; further: potency means the concentration at half of the fitted maximal effect; on the % scale 0 is the no-effect control and ±100 the full control effect; nearly all actives have a fitted effect of over 60% in size
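Cells are dispensed, compounds pinned in, plates held at 37 °C for 72 h, then CellTiter-Glo is added and luminescence read after 10 minutes. Cell line: parental KB-3-1 in phenol-red-free DMEM, 10% FBS.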
SW480 rereplic – inducers of DNA re-replication in SW480 colon cancer cells; SW480 DNA re-replication, Hoechst DNA content imaging, 48 h; hit rate 1.8% among 340,000; Potency, µM (top dose mostly 46.1 µM), without a hit: top-dose re-replication activation, hits mostly activators; further: potency means the concentration at half of the fitted maximal effect; % of control where 0% means no effect; nearly all actives have a fitted effect of over 55% in size
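250 cells/well; 23 nL cpd via pin tool; 48 hr, 37 C, 5% CO2; Hoechst 40 min; imager read of total nuclear intensity, ex 405/em 500-530 nm.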
Starred values were filed as active, the others as inactive; i = inactive; ? = inconclusive; nt = no result given; [ ] = dose if it differs, or a comment. Rows were chosen to be rich in hits. Some 9.9% of all compounds tested hit in one or more screens of this group. Unless noted, the call rests on the fitted dose curve; in most records, active means well fitted curve in the direction sought with a large enough effect; inconclusive means small, poorly fitted or top-dose-only effect, or another doubt; inactive means no such curve, though single readings can be large; an effect the other way counts as inactive or inconclusive.

SMILES | MCF10A rerep | KB-V1 cytotox | IL1B secr inh | KB-3-1 cytotox | SW480 rereplic
O=C(Nc1ccc(C2CC2(Cl)Cl)cc1)c1ccccc1Br (stereo not given) | ? | 18µM* | ? | i | 2%
Cc1cccc(NC(=O)c2cc3c(=O)n(Cc4cccnc4)ccc3nc2C)c1 | nt | i | nt | i | nt
Cn1c(=O)oc2cc(S(=O)(=O)NCCC(=O)NCCc3ccc(Cl)cc3)ccc21 | 4% | i | 30 | 16µM* | 7%
CCN(CC)CCP(=O)(c1ccccc1)c1ccccc1 | 9.2µM* | i | 7 | i | ?
CC(=O)c1ccc(NC(=O)CSc2ccc(-c3ccc(-n4cccn4)cc3)nn2)cc1 | -1% | i | 4 | i | -35%
COc1ccc(Cn2c(=N)c(C(=O)NCC3CCCO3)cc3c(=O)n4ccccc4nc32)cc1 (stereo not given) | 15µM* | i | -18 | i | ?
COc1ccc(CN2CCC(CO)(Cc3cccc(C(F)(F)F)c3)CC2)cc1Cn1cccn1 | ? | i | -75* | i | ?
CC(=O)N1CCCc2cc(S(=O)(=O)N3CCC(N(C)C(C)C)CC3)ccc21 | nt | i | nt | i | nt
O=C(NC1CCCCC1)N1CCCC(c2nc(-c3ccc(S(=O)(=O)N4CCCC4)cc3)no2)C1 (stereo not given) | 6% | 3.7µM* | 2 | ? | -1%
CC(C)COc1ccc(C(=O)OCCN2CCCCC2)cc1 | ? | i | -14 | i | -3%
Cc1ccc2nc(-c3ccc(Cl)c(NC(=O)c4ccc5c(c4)OCCO5)c3)oc2c1 | nt | i | nt | i | nt
O=C(NCCO)c1ccc(CSc2nc3ccccc3[nH]2)cc1 | -8% | i | 22 | i | -4%
COc1cc(/C=N/Nc2nc(=O)[nH]nc2C)ccc1O | ? | i | 0 | i | 15µM*
Cn1c(N2CCN(S(=O)(=O)c3ccc(Cl)cc3)CC2)nc2ccccc21 | -2% | 16µM* | 7 | i | -11%
COc1ccc(/C(C)=N/Nc2ncc(Cl)cc2Cl)c(O)c1 | 16µM* | ? | -18 | i | ?
COc1ccc(N(CC(=O)Nc2cc(C)ccc2C)S(=O)(=O)c2ccc(OC)c(OC)c2)cc1 | nt | i | nt | i | nt
N#Cc1nc(COc2ccccc2)oc1N1CCC(Cc2ccccc2)CC1 | -1% | i | -55* | i | 14%
CCOC(=O)c1c(NC(=O)COC(=O)c2ccc(Cl)nc2)sc(C)c1C | nt | i | 19 | i | nt
CCOc1ccccc1CNC(=O)c1cc2oc3ccccc3c2n1C | 15µM* | ? | -29 | 7.3µM* | 26%
COc1ccc(CNC(=O)/C=C/c2ccc(S(=O)(=O)N3CCOCC3)cc2)cc1 | -3% | i | 0 | i | -4%
COc1ccccc1NC(=S)N(Cc1ccco1)Cc1cc2cc(C)ccc2[nH]c1=O | ? | ? | 17 | 1.8µM* | ?
Cc1cc(C)nc(Sc2ncnc3sc4c(c23)CCC4)n1 | -182%[0.0737 µM] | ? | -13 | ? | 13µM*
CCCCn1c(SCC(=O)N2CCC(C)CC2)nc2ccsc2c1=O | 12% | 1.2µM* | 7 | i | 2%
N=c1c(C(=O)NC2CCCC2)cc2c(=O)n3ccccc3nc2n1Cc1ccccc1 | ? | i | 0 | i | ?
COC(=O)CCSCC(=O)N1N=C(c2ccc(Br)cc2)CC1c1cccc(OC)c1OC (stereo not given) | 4% | i | 15 | i | 15%
SMILES | MCF10A rerep | KB-V1 cytotox | IL1B secr inh | KB-3-1 cytotox | SW480 rereplic
Cc1ccc(-n2c3nc(=O)n(C)c(=O)c-3cc3ccccc32)c(C)c1 | nt | i | nt | i | nt
CC(Oc1cc(Cl)ccc1Cl)C(=O)N/N=C\c1ccnn1C (stereo not given) | 13% | 18µM* | 0 | i | -7%
CCSc1ncc(Cl)c(C(=O)Nc2ccc(S(=O)(=O)N(C)c3ccccc3)cc2)n1 | nt | i | nt | i | nt
CCOC(=O)c1c(CN2CCCCC2)n(C)c2cc(Br)c(O)cc12 | 23% | 10µM* | 11 | i | 10%
COc1cccc(-c2csc(N3CCN(C(=S)Nc4ccccc4OC)CC3)n2)c1 | 8.2µM* | ? | -15 | i | -3%
OCC1(CCCc2ccccc2)CCN(C2CCSCC2)CC1 | ? | i | -70* | i | -3%
CCOC(=O)C1CCCN(C(=O)Cn2ncc3c(C)n(Cc4ccccc4F)c(C)c3c2=O)C1 (stereo not given) | nt | i | nt | i | nt
COC(=O)[C@]1(C)N[C@H](c2ccc(SC3CCCCC3)c(OC)c2)[C@@H]2C(=O)N(C)C(=O)[C@@H]21 | 5% | ? | 2 | i | -77%
COc1ccc(S(=O)(=O)N2CCN(CC(=O)Nc3cc(OC)cc(OC)c3)CC2)cc1 | 9% | i | -18 | i | 1%
COc1ccc(N2CC(C(=O)Nc3cc(C)ccn3)CC2=O)cc1 (stereo not given) | 8% | i | 34 | i | 3%
COc1ccc(OC)c(N2CC(O)(c3ccccc3)[N+]3=C2SCCC3)c1 (stereo not given) | 6% | i | -51* | i | -2%
O=C(Nc1ccccc1)c1ccc2nc(-c3ccco3)c(-c3ccco3)nc2c1 | 12µM* | ? | ? | i | 18µM*
O=C(Nc1ccc(Cn2nnc3ccccc32)cc1)c1ccco1 | 23% | 16µM* | 27 | 16µM* | -9%
Cc1cccc(NC(=O)c2ccc3snnc3c2)c1C | nt | ? | nt | i | nt
COc1ccc(NC(=O)COC(=O)Cn2cnc3ccccc32)cc1 | -6% | i | 0 | i | 0%
CCOc1ccc2[nH]c(=O)c(CN(Cc3ccco3)C(=O)c3cccc(F)c3)cc2c1 | -3% | i | 2 | i | 2%
O=c1[nH]c(CN2CCN(C/C=C/c3ccccc3)CC2)nc2cc(Cl)ccc12 | ? | i | -72* | i | ?
CCCC(=O)Nc1ccc2oc(-c3ccc(OC)c(Br)c3)nc2c1 | 18µM* | 2.6µM* | -2 | i | ?
C[C@H]1O[C@H](C2CCCC2)CC2=C1C(=O)OC(C)(C)O2 | nt | i | 10 | i | nt
CC(C)(C)NC(=O)c1cccc(NC(=O)c2ccc(NC(=O)c3ccco3)cc2)c1 | 34% | i | -70* | i | 18%
COc1ccc(C(=O)C[C@@H]2OC[C@H](C)N2S(=O)(=O)c2ccc(C)cc2)cc1OC | nt | ? | 3 | i | nt
